Laboratory results taken from PubChem BioAssay AID1259309 (ICCB-Longwood Screening Facility, Harvard Medical School, 2017).
Out of some 330,000 compounds screened, about 1,800 (0.55%) were called active. This is one part of a sample in which actives are shown more often than they occur. Values without a mark were called inactive. Cut-off read from the data, not from the text of the source: active = growth inhibition above about 68%; inactive = the rest.

Assay: growth inhibition of ugtP-null S. aureus, primary screen, RN4220 ugtP deletion, OD600 (AID 1259309);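 note: plate controls were untreated wells for no effect and antibiotic for full effect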
Conditions: 16 h, stronger effect = higher value
For `COc1cccc(C=NNC(=O)c2cc(-c3cccn3C)n[nH]2)c1`, the growth inhibition was -20.1%.
With `COc1ccc(C(CCN(Cc2ccc(OC)c(OC)c2)C(=O)CCl)c2ccccc2)cc1` (configuration not stated) the growth inhibition was 98% (active).
Molecule `COc1ccc(C(=O)NN=Cc2ccc(OC)c(CN3CCCc4ccccc43)c2)cc1` has a growth inhibition of -10.3%.
Molecule `Cc1c(CCOC(=O)c2cc([N+](=O)[O-])ccc2Cl)sc[n+]1CCCCS(=O)(=O)[O-]` has a growth inhibition of -10.2%.
Work on `COc1ccc(C=NNc2nn3cnnc3c3ccccc23)cc1` yielded a growth inhibition of 12.2%.
`CCn1c(SCCC(C)C)nnc1-c1c[nH]c2ccccc12` showed a growth inhibition of -3.66%.
`CCCCN1C(=N)N(C(C)CN2CCCC2CN2C(N)=NCC2Cc2ccccc2)CC1C(C)CC` (configuration not stated) showed a growth inhibition of 2.45%.
In the case of `O=[N+]([O-])c1cccc(C=NNc2nc(NCc3ccccc3)nc(N3CCOCC3)n2)c1O`, the growth inhibition is reported as 1.29%.
In the case of `Cc1ccc(C(=O)NC(=S)Nc2ccccc2C)cc1`, the growth inhibition is reported as 83.5% (active).
`O=C(NN=C/C=C/c1ccco1)c1cccnc1` showed a growth inhibition of -1.13%.
Work on `C#CCOCCOCCOCCNc1nc(N2CCN(C(=O)C(CCCCN)n3cc(C(N)CC(C)C)nn3)CC2)nc(N2CCN(C(=O)C(CCCCN)n3cc(C(N)CC(C)C)nn3)CC2)n1` (configuration not stated) yielded a growth inhibition of 0.321%.
With `Cc1ccccc1NC(=O)CSC(=O)c1ccccc1` the growth inhibition was 5.32%.
`O=C(CNC(=O)c1ccco1)NN=Cc1ccc(O)cc1O` gave a growth inhibition of 4.74%.
For `COc1c(N2CCN(C(=S)Nc3ccccc3F)C(C)C2)c(F)cc2c(=O)c(C(=O)O)cn(C3CC3)c12` (configuration not stated), the growth inhibition was 100% (active).
For `CC(C)CC(=O)NC(=S)Nc1cc(C(=O)O)ccc1Cl`, the growth inhibition was 9.77%.
For `CN1CCN(C(=O)COc2ccc(C(C)(C)C)cc2Br)CC1`, the growth inhibition was -4.55%.
For `CC(C)C(=NNc1ccccc1[N+](=O)[O-])c1ccccc1`, the growth inhibition was 42.3%.
`Cc1cccc(NC(=O)c2ccc([N+](=O)[O-])o2)c1` showed a growth inhibition of 21.9%.
With `COc1ccccc1NC(=S)N1CCN(c2ccc(F)cc2)CC1` the growth inhibition was 6.45%.
In the case of `Cc1cc(C)cc(C(=O)NC2C(=O)N3C(C(=O)O)=C(CSc4nnc(C)s4)CSC23)c1` (configuration not stated), the growth inhibition is reported as 100% (active).
`CC(=NOC(=O)c1ccc(C)cc1)C(=O)c1ccc(Br)cc1` showed a growth inhibition of 0.731%.
With `Cc1ccc2nc(NN=Cc3ccccc3C#N)nc(-c3ccccc3)c2c1` the growth inhibition was 11.2%.
`CC1CCCC(C)N1N=Cc1ccc([N+](=O)[O-])cc1` (configuration not stated) gave a growth inhibition of 18%.
In the case of `CC1CN(C(C)CO)C(=O)c2cc(NS(=O)(=O)c3ccccc3)ccc2OC1CN(C)C(=O)Nc1ccc2c(c1)OCO2` (configuration not stated), the growth inhibition is reported as 1.83%.
For `CCC(C)N1CCC2(CC1)N=c1c(c3c4c5c(C)c(O)c3c(O)c1=NC(=O)C(C)=CC=CC(C)C(O)C(C)C(O)C(C)C(OC(C)=O)C(C)C(OC)C=CO[C@@](C)(O5)C4=O)N2` (some centres not stated), the growth inhibition was 99.6% (active).
In the case of `Cc1nonc1NC(=O)CSc1nc2ccccc2cc1C#N`, the growth inhibition is reported as -7.53%.
For `CCOc1cc(C=NNC(=O)C(O)(c2ccccc2)c2ccccc2)ccc1OC(=O)c1ccco1`, the growth inhibition was 0.814%.
With `CCCCCn1c(=O)c(C(=O)NCc2ccccn2)c(O)c2ccccc21` the growth inhibition was 10.1%.
Work on `CCCC(C#Cc1ccc(N(C)C)cc1)=C1c2ccccc2C(=O)N1c1ccccc1` yielded a growth inhibition of 13.2%.
In the case of `CC(=NNC(=O)C1CC1c1ccccc1)c1cccs1` (configuration not stated), the growth inhibition is reported as 3.01%.
For `COc1ccc(-c2cc3ncccc3cn2)cc1`, the growth inhibition was 7.34%.
Work on `Cc1ccccc1NC(=S)NNC(=O)c1cccc(Br)c1` yielded a growth inhibition of 23.5%.
With `CCCc1noc2c1C(=NO)CCC2` the growth inhibition was 0.229%.
With `O=C(NN=Cc1ccc(-c2ccc(Cl)c(Cl)c2)o1)C(=O)N1CCCC1` the growth inhibition was -5.08%.
In the case of `O=C(OCc1ccc(-c2ccccc2)cc1)c1cccc(O)c1`, the growth inhibition is reported as 100% (active).
In the case of `CC(C)(C)Oc1ncc(Br)c(OC(C)(C)C)n1`, the growth inhibition is reported as 2.82%.
With `N=C1C(c2nc3ccccc3s2)=C(O)CN1NC(=O)c1ccc([N+](=O)[O-])cc1` the growth inhibition was -0.97%.
With `CC[C@@H](C)[C@@H]1CN([C@@H](C)CN2CCC[C@H]2CN2C(N)=NC[C@H]2C(C)C)C(=N)N1CCc1ccc(Cl)c(Cl)c1` the growth inhibition was 100% (active).
Work on `CCOc1ccc2c(c1)C(c1ccc(C)cc1)=NNC(c1ccc(C)cc1)=N2` yielded a growth inhibition of 10.8%.
Molecule `ON=Cc1ccc(OCc2ccccc2)c(Br)c1` has a growth inhibition of 1.91%.
For `CS(=O)(=O)c1ccc(CNC(=O)[C@]2(C(F)(F)F)CC(CCc3ccccc3)CCCO2)cc1` (some centres not stated), the growth inhibition was -0.803%.
Molecule `Cc1ccc(O)c(-c2cc(C(=O)NCc3ccccc3)[nH]n2)c1` has a growth inhibition of 7.53%.
With `Cn1c(=O)[nH]c(=O)c2c1nc(N1CCCCC1)n2CC=NNc1ccc(C(=O)O)cc1` the growth inhibition was 10.4%.
Molecule `COc1cccc(C2CC=C(C(=O)O)C(c3ccc(F)cc3)N2S(=O)(=O)c2ccc(C)cc2)c1` (configuration not stated) has a growth inhibition of 24.5%.
With `O=C(Nc1ccccc1)Oc1cccc2cccnc12` the growth inhibition was 99.7% (active).
Molecule `O=C(Nc1ccccc1)C1CC=CC2CCN(Cc3ccc(Cl)c(Cl)c3)C(=O)C21` (configuration not stated) has a growth inhibition of 2.24%.
For `Oc1ccccc1C1=NN(c2ccccc2)C(c2ccccc2)C1` (configuration not stated), the growth inhibition was 99.6% (active).
For `CCOc1ccc(-c2nnc3ccc(SC)nn23)cc1`, the growth inhibition was 0.868%.
For `COc1ccc(-c2cnnc(NN=Cc3ccc(OC)c(OC)c3)n2)cc1`, the growth inhibition was -0.988%.
In the case of `Cc1nn(-c2ccccc2)c(Cl)c1/C=C/C(=O)c1ccc(O)cc1`, the growth inhibition is reported as 86.2% (active).
`C#CCNC(=O)C1=CC(c2csc3ccccc23)CC(OCCCCO)O1` (configuration not stated) showed a growth inhibition of -11.2%.
`C/C(C=NNc1nc(C)cc(=O)[nH]1)=C\c1ccccc1` gave a growth inhibition of -4.37%.
With `FC(F)(F)c1cccc(NC(=S)Nc2cccc(Cl)c2)c1` the growth inhibition was 93.1% (active).
`COc1ccc(CNC(=O)CCN2C(=O)c3ccccc3C2=O)cc1` gave a growth inhibition of 0.235%.
`Cc1nc2cc(NC(=O)Nc3cccc(F)c3)ccc2n1C` gave a growth inhibition of -1.04%.
With `CCOC(=O)c1c(NC(=O)Cn2nc(C(F)(F)F)cc2C)sc2c1CCC2` the growth inhibition was 2.33%.
Molecule `COc1ccc2c(c1)SC(C)CC2=O` (configuration not stated) has a growth inhibition of -4.08%.
